# PubChem BioAssay (NCI)
# Compounds without any hit were thinned out: in the full panel of roughly 79,000, 15% have a hit. A number with no mark means an inactive call. Activity calls are given as the source filed them. Rule as the data show it: active = growth inhibition above about 70%; inactive = the rest.
# Tests used:
# [1] = NCI Yeast Anticancer Drug Screen. Data for the rad52 strain (AID 147);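 also: 0% = growth of vehicle-treated control cultures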; details: S. cerevisiae rad52 mutant growth inhibition, hits give high values
# Method in brief: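 The repair-mutant yeast strain was incubated with compounds, then growth was read and inhibition derived relative to vehicle.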
# [2] = NCI Yeast Anticancer Drug Screen. Data for the wt1 strain (AID 149);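 also: 0% = growth of vehicle-treated wt1 cultures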; details: S. cerevisiae wt1 strain (SPY 50644) growth inhibition, hits give high values
# Method in brief: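 The wt1 strain was treated with compounds, and growth was compared with vehicle-treated cultures to give inhibition.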
# [3] = NCI Yeast Anticancer Drug Screen. Data for the rad50EPP+ strain (AID 151);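 also: 0% = growth of vehicle-treated control cultures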; details: S. cerevisiae rad50 mutant strain, hits give high values
# Method in brief: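 Vehicle-normalised growth inhibition; rad50EPP+ yeast strain, altered in DNA damage repair, compound-treated.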
# [4] = NCI Yeast Anticancer Drug Screen. Data for the mgt1 strain (AID 153); details: S. cerevisiae mgt1 mutant growth inhibition, hits give high values
# Method in brief: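 Vehicle-normalized growth inhibition is determined in mgt1 yeast, a strain selected for a defined alteration in DNA repair or cell cycle control.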
# [5] = NCI Yeast Anticancer Drug Screen. Data for the rad50 strain (AID 155);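 also: 0% = growth of vehicle-only cultures of the same strain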; details: S. cerevisiae rad50 strain growth inhibition, hits give high values
# Method in brief: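 Cells are treated with compound, grown, and their growth is then scored against vehicle-only cultures of the same repair-deficient yeast strain.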
# [6] = NCI Yeast Anticancer Drug Screen. Data for the mec2-1 strain (AID 157); details: S. cerevisiae mec2-1 strain, hits give high values
# Method in brief: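 Mutant yeast (mec2-1) grown with compound; growth inhibition relative to vehicle control reported.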
# [7] = NCI Yeast Anticancer Drug Screen. Data for the rad14 strain (AID 159);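 also: 0% = growth of vehicle-treated control cultures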; details: S. cerevisiae rad14 strain growth inhibition, hits give high values
# Method in brief: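 Readout: yeast growth inhibition, referenced to vehicle-only cultures. Strain bears a defined alteration in DNA damage repair.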
# [8] = NCI Yeast Anticancer Drug Screen. Data for the sgs1 mgt1 strain (AID 161);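 also: 0% = growth of cultures given vehicle only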; details: S. cerevisiae sgs1 mgt1 strain, hits give high values
# Method in brief: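 Percent growth inhibition was derived by comparing compound-exposed mutant yeast with vehicle-exposed cultures. The strain carries alterations in DNA damage repair.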
# [9] = NCI Yeast Anticancer Drug Screen. Data for the CLN2oe strain (AID 163);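 also: 0% = growth of vehicle-only control cultures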; details: S. cerevisiae CLN2oe strain, hits give high values
# Method in brief: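 Compounds are applied to yeast harbouring a defined cell-cycle control change; reduced growth compared with vehicle-treated controls gives the value.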
# [10] = NCI Yeast Anticancer Drug Screen. Data for the cln2 rad14 strain (AID 165);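 also: 0% = growth equal to vehicle treated cultures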; details: S. cerevisiae cln2 rad14 strain, hits give high values
# Method in brief: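 Readout is yeast growth inhibition versus vehicle-treated controls, using a strain with cln2 and rad14 alterations exposed to compound.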
# [11] = NCI Yeast Anticancer Drug Screen. Data for the bub3 strain (AID 167); details: S. cerevisiae bub3 mutant strain, hits give high values
# Method in brief: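 Part of a panel of yeast mutants defective in DNA damage repair or cell cycle regulation. Each strain is grown with compound, and inhibition is calculated relative to solvent-treated cultures.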
# [12] = NCI Yeast Anticancer Drug Screen. Data for the wt2 strain (AID 169);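 also: 0% = growth of vehicle-treated yeast cultures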; details: S. cerevisiae wt2 strain growth inhibition, hits give high values
# Method in brief: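 Against vehicle-treated controls, the growth of yeast exposed to each compound was compared, and the inhibition was recorded.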
# [13] = NCI Yeast Anticancer Drug Screen. Data for the mlh1 strain (AID 171);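 also: 0% = growth of vehicle-treated control cultures of the same strain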; details: S. cerevisiae mlh1 strain growth inhibition, hits give high values
# Method in brief: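 Measured: yeast growth. Reference: vehicle-treated controls. Organism: strain with a defined alteration affecting DNA damage repair or cell cycle control, treated with compound.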
# [14] = NCI Yeast Anticancer Drug Screen. Data for the sgs1 strain (AID 173);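 also: 0% = growth of vehicle-only control cultures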; details: S. cerevisiae sgs1 mutant, hits give high values
# Method in brief: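 Each compound was added to cultures of the altered yeast strain. Growth was recorded, and inhibition was derived by comparison with vehicle controls.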
# [15] = NCI Yeast Anticancer Drug Screen. Data for the mlh1 rad18 strain (AID 175); details: S. cerevisiae mlh1 rad18 strain growth inhibition, hits give high values
# Method in brief: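 Genetically defined yeast (DNA repair-deficient) exposed to compounds; growth inhibition determined relative to vehicle.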
# [16] = NCI Yeast Anticancer Drug Screen. Data for the rad18 strain (AID 177); details: S. cerevisiae rad18 mutant growth inhibition, hits give high values
# Method in brief: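 Vehicle-treated cultures served as the baseline for scoring compound-induced growth inhibition in DNA-repair-mutant yeast.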
# [17] = at 5.0 µM (retest, dose inferred, filed as 0.5)
# [18] = at 50.0 µM (retest, dose inferred, filed as 5.0)
smiles,measurement,setting,value
CN(N=O)N1C(=O)SCC(c2ccccc2)(c2ccccc2)C1=O,growth inhibition,[1]; at 1.2 µM,-2%
same,growth inhibition,[1]; at 3.7 µM,1%
same,growth inhibition,[1]; at 11.0 µM,6%
same,growth inhibition,[1]; at 33.0 µM,16%
same,growth inhibition,[1]; at 100.0 µM,42%
same,growth inhibition,[2]; at 1.2 µM,-3%
same,growth inhibition,[2]; at 3.7 µM,-5%
same,growth inhibition,[2]; at 11.0 µM,-3%
same,growth inhibition,[2]; at 33.0 µM,-3%
same,growth inhibition,[2]; at 100.0 µM,4%
same,growth inhibition,[3]; at 1.2 µM,-4%
same,growth inhibition,[3]; at 3.7 µM,0%
same,growth inhibition,[3]; at 11.0 µM,0%
same,growth inhibition,[3]; at 33.0 µM,2%
same,growth inhibition,[3]; at 100.0 µM,3%
same,growth inhibition,[4]; at 1.2 µM,-1%
same,growth inhibition,[4]; at 3.7 µM,1%
same,growth inhibition,[4]; at 11.0 µM,1%
same,growth inhibition,[4]; at 33.0 µM,-1%
same,growth inhibition,[4]; at 100.0 µM,3%
same,growth inhibition,[5]; at 1.2 µM,3%
same,growth inhibition,[5]; at 3.7 µM,4%
same,growth inhibition,[5]; [17],-26%
same,growth inhibition,[5]; at 11.0 µM,13%
same,growth inhibition,[5]; at 33.0 µM,11%
same,growth inhibition,[5]; [18],66%
same,growth inhibition,[5]; at 50.0 µM,56%
same,growth inhibition,[5]; at 100.0 µM,37%
same,growth inhibition,[6]; at 1.2 µM,0%
same,growth inhibition,[6]; at 3.7 µM,1%
same,growth inhibition,[6]; [17],10%
same,growth inhibition,[6]; at 11.0 µM,1%
same,growth inhibition,[6]; at 33.0 µM,5%
same,growth inhibition,[6]; [18],40%
same,growth inhibition,[6]; at 50.0 µM,32.2%
same,growth inhibition,[6]; at 100.0 µM,27%
same,growth inhibition,[7]; at 1.2 µM,1%
same,growth inhibition,[7]; at 3.7 µM,-5%
same,growth inhibition,[7]; at 11.0 µM,-3%
same,growth inhibition,[7]; at 33.0 µM,-10%
same,growth inhibition,[7]; at 100.0 µM,-4%
same,growth inhibition,[8]; [17],9%
same,growth inhibition,[8]; [18],64%
same,growth inhibition,[8]; at 50.0 µM,48.5%
same,growth inhibition,[9]; at 1.2 µM,-1%
same,growth inhibition,[9]; at 3.7 µM,4%
same,growth inhibition,[9]; at 11.0 µM,4%
same,growth inhibition,[9]; at 33.0 µM,2%
same,growth inhibition,[9]; at 100.0 µM,9%
same,growth inhibition,[10]; [17],-26%
same,growth inhibition,[10]; [18],16%
same,growth inhibition,[10]; at 50.0 µM,10.7%
same,growth inhibition,[11]; at 1.2 µM,-2%
same,growth inhibition,[11]; at 3.7 µM,1%
same,growth inhibition,[11]; [17],3%
same,growth inhibition,[11]; at 11.0 µM,12%
same,growth inhibition,[11]; at 33.0 µM,15%
same,growth inhibition,[11]; [18],70% (active)
same,growth inhibition,[11]; at 50.0 µM,66.2%
same,growth inhibition,[11]; at 100.0 µM,26%
same,growth inhibition,[12]; at 1.2 µM,-1%
same,growth inhibition,[12]; at 3.7 µM,-1%
same,growth inhibition,[12]; at 11.0 µM,-1%
same,growth inhibition,[12]; at 33.0 µM,1%
same,growth inhibition,[12]; at 100.0 µM,11%
same,growth inhibition,[13]; at 1.2 µM,3%
same,growth inhibition,[13]; at 3.7 µM,-1%
same,growth inhibition,[13]; at 11.0 µM,1%
same,growth inhibition,[13]; at 33.0 µM,2%
same,growth inhibition,[13]; at 100.0 µM,-8%
same,growth inhibition,[14]; at 1.2 µM,-1%
same,growth inhibition,[14]; at 3.7 µM,0%
same,growth inhibition,[14]; at 11.0 µM,5%
same,growth inhibition,[14]; at 33.0 µM,13%
same,growth inhibition,[14]; at 100.0 µM,35%
same,growth inhibition,[15]; [17],-7%
same,growth inhibition,[15]; [18],71% (active)
same,growth inhibition,[15]; at 50.0 µM,84.5% (active)
same,growth inhibition,[16]; at 1.2 µM,-1%
same,growth inhibition,[16]; at 3.7 µM,-3%
same,growth inhibition,[16]; at 11.0 µM,8%
same,growth inhibition,[16]; at 33.0 µM,28%
same,growth inhibition,[16]; at 100.0 µM,72% (active)
